Bioassay records as filed in PubChem.
An excerpt weighted towards active compounds, which were near 3.8% of everything screened.
S2 tox – reduces viability in counter-screen for ATXN expression inhibitors. Potency, µM (titrated, usually from 56.7 µM), usual class: cytotoxic. S2 cells (HEK-293 line with an ATXN2-luciferase reporter) viability, CellTiter-Fluor protease fluorescence, 24 h. AID 651635. hit rate 0.49% among 400,000; note: nearly all actives have a fitted effect of over 40% in size
HepG2 viability – kills HepG2 cells in TGF-b inhibitor counter-screen; hit rate 0.76% among 410,000; Potency, µM (series often up to 46.1 µM), hits mostly cytotoxic; HepG2 CAGA-GFP viability, ATP luminescence, 18 h
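CellTiter-Glo luminescence gave cytotoxicity after 18 hours at 37 degrees C. The cells were HepG2 CAGA-GFP in 1% FBS DMEM, stimulated with 500 pg/mL TGF-beta after compound addition. %Activity was normalised to no-cell wells (complete cell-killing) and DMSO (no toxicity), and curves were fitted and classified.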
A549 viability – counter-screen for Nrf2 inhibitors: cytotoxicity in A549 cells; A549 ARE-Fluc cells, CellTiter-Fluor viability, 18-24 h; Potency, µM (highest dose often 46 µM), actives largely listed as inhibitors; hit rate 0.16% among 390,000; AID 504648
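Cytotoxicity counterscreen: CellTiter-Fluor fluorescence was measured in A549 ARE_Fluc cells after 18-24 h of compound exposure in a concentration series. The subsequent BugLite luminescent read reports ARE-luciferase activity.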
ATXN2 expr inh – reduces ATXN2 reporter expression in HEK-293 cells. Potency, µM (series often up to 57 µM), actives largely listed as inhibitors. hit rate 0.72% among 360,000. HEK-293 ATXN2-luciferase reporter, luminescence, 24 h; note: nearly all actives have a fitted effect of over 55% in size
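qHTS (up to 57 uM final) was run with 24 h compound exposure of reporter cells at 37 °C. Each well was multiplexed: SteadyGlo luminescence measured ATXN2-luciferase expression after a fluorogenic Gly-Phe-AFC viability readout (25 uM final).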
Nrf2 inh – Nrf2 pathway inhibition | A549 ARE-Fluc reporter, luciferase luminescence, 18-24 h | hit rate 2.1% among 360,000 | AID 504444 | Potency, µM (titrated, usually from 46 µM), usual class: inhibitors; note: nearly all actives have a fitted effect of over 60% in size
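A549 ARE_Fluc cells (5000/well, 5% FBS OPTI-MEM) pre-incubated 2 h, then treated with compounds 18-24 h at 37C/5% CO2 in concentration-response. CellTiter-Fluor viability read first; BugLite luciferase luminescence after 15 min at room temperature gives Nrf2 activity.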
TGFb SMAD3 inh – blocks TGF-b signaling | HepG2 CAGA-GFP TGF-b/SMAD3 reporter, GFP fluorescence, 18 h; TGF-beta stimulated, 500 pg/mL final | Potency, µM (doses to about 46.1 µM), actives largely listed as inhibitors | hit rate 1.2% among 410,000; note: nearly all actives have a fitted effect of over 65% in size
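HEPG2 CAGA-GFP, 1000 cells/well; 2 h settle, 37 C; cpd via pin tool; TGF-b 500 pg/mL final; 18 h, 37 C; GFP imaging ex488/em500-530; %Activity normalised to -TGF-b and +DMSO controls; CRC fit, curve class.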
Numbers stand for hits; 0 = inactive; ? = inconclusive; - = no result shown; ! = repeats disagree. Calls come from the whole dose curve; as a rule, active = well fitted curve in the direction sought with a large enough effect; inconclusive = small, poorly fitted or top-dose-only effect, or another doubt; inactive = no such curve, though single readings can be large; an effect the other way counts as inactive or inconclusive.

SMILES	S2 tox	HepG2 viability	A549 viability	ATXN2 expr inh	Nrf2 inh	TGFb SMAD3 inh
O=C(OCC(=O)N1N=C(c2ccc(Cl)cc2)CC1c1ccco1)c1ccccc1O (centres undefined)	0	0	0	0	0	0
Cc1cc(C)c(C)c(C(=O)CSc2nnc(-c3ccc4[nH]c(C)c(C)c4c3)o2)c1C	0	0	?	0	12µM	0
O=C(NCc1ccco1)c1cc(S(=O)(=O)N2CCOCC2)c(Cl)cc1Cl	0	0	?	0	18.4µM	0
O=C(CSc1nnnn1-c1ccccc1)Nc1ncc(Cc2ccccc2Cl)s1	0	0	0	-	0	0
O=C(NCc1ccc(F)cc1)c1ccc2c(c1)nc1n2CCCCC1	-	0	0	-	-	0
CCN(CC)CCNc1cc(C)nc2c1C(=O)C(=O)C=C2N1CCCCC1	14µM	0	?	-	0	6.3µM
COc1ccc(N2CCN(C(=O)CCn3cnc4onc(-c5ccc(F)cc5)c4c3=O)CC2)cc1	0	0	0	0	?	0
CCn1c(/C=C/c2c(C)n(CC)c3ccccc23)nc2ccccc2c1=O	?	0	0	0	0	0
COCCNc1nc2c(c(=O)n(C)c(=O)n2C)n1Cc1c(F)cccc1Cl	0	0	0	0	18.4µM	?
Clc1cccc(Cl)c1C[n+]1ccc2ccccc2c1	0	0	0	-	6.5µM	0
COc1ccc(S(=O)(=O)N2CCCCCC2)cc1C(=O)Nc1ccc(C(=O)N(C)C)cc1	0	0	0	0	0	0
O=C(CN(c1ccc(Cl)c(C(F)(F)F)c1)S(=O)(=O)c1ccccc1)Nc1cccnc1	?	0	0	?	?	11µM
O=C1C[C@H]2C=CCc3cccc(c32)CN1Cc1ccc(Cl)cc1	-	0	-	-	-	10µM
Cc1cc2c(s1)c1cnn(Cc3cc(OC(F)(F)F)ccc3F)c(=O)c1n2C	-	-	0	-	0	-
Cc1oc(-c2ccc(Cl)cc2)nc1CN1CCC(C(=O)NCCCN2CCCC(C)C2)CC1 (centres undefined)	?	14.1µM	?	?	0	?
CCc1ccccc1OCC(=O)OCC(=O)Nc1cc(C)on1	0	3.16µM	0	0	0	0
C/C(=N\NC(=O)C1CC1(c1ccccc1)c1ccccc1)c1cccc([N+](=O)[O-])c1 (centres undefined)	0	0	0	0	0	0
Nc1nccc(Oc2ccc(NC(=O)c3c[nH]cc(-c4ccc(F)cc4)c3=O)cc2F)c1Cl	-	-	-	30.6µM	-	-
CN(Cc1nc(Cc2ccccc2F)no1)CC1(N2CCOCC2)CCCCC1	0	0	0	0	0	0
COc1ccc(C2C(C#N)=C(C)NC3=C2C(=O)CC(C)(C)C3)cc1 (centres undefined)	0	0	0	0	0	0
CC(C)CN1CCC(=O)N([C@H](CO)Cc2ccccc2)CC1	0	0	0	0	0	0
CCOC(=O)N1CCC(NS(=O)(=O)c2ccc(C#N)cc2)CC1	0	0	0	0	0	0
OC(COc1ccc(F)cc1Cl)CN1CCC(Cc2ccccc2)CC1 (centres undefined)	?	16µM	0	-	0	?
O=C1C=C(NCCc2cc(Br)c(O)c(Br)c2)C(=O)c2ncccc21	?	7.08µM	23.1µM	9.47µM	?	?
COc1cc(C=O)ccc1OCCCOc1ccccc1C(=O)O	0	0	0	0	8.2µM	?
O=C(Nc1ccc(Cc2ccncc2)cc1)c1ccc(S(=O)(=O)N2CCOCC2)cc1	0	0	0	0	9.2µM	0
COc1ccc2nc(NC(=O)c3ccccc3F)sc2c1	0	0	0	-	1.3µM	0
COc1ccc2nc(NN=C(C)c3ccccn3)cc(C)c2c1	7.52µM	0	?	?	?	1.12µM
CCCCCCCCOC(=O)c1c(CSC(=N)N)n(C)c2cc(Br)c(OC(C)=O)cc12	32µM	11µM	0	-	?	?
